Measured values: PubChem BioAssay
Measured potencies and affinities stand elsewhere. Results filed as inconclusive are left out. Active and inactive are the calls of the source.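 How the source made its calls, unless noted: active means a dose-response fit showing signal loss, with half-maximal concentration no higher than twice the top tested dose; inconclusive means flat fit between 30% and 70% signal loss, or poor fit; inactive means the rest.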

Experiments:
[1] = fungal growth arrest, C. neoformans – Alamar Blue, cherry-picks, dose response (AID 686998;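 active means falling signal with fitted half-maximal potency no higher than twice the top valid tested dose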); conditions: Cryptococcus neoformans growth, 24 h; series mostly up to 35 µM
[2] = C. neoformans lysis by adenylate kinase leakage – AK release luminescence, cherry-picks, dose response (AID 687000;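 active means fitted dose curve reaches 40% lysis signal rise at or below the highest valid concentration tested for that sample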;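 further: luminescent detection of adenylate kinase leaking from lysed yeast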); conditions: 4 h, 100% = twice the neutral-control signal; series mostly up to 15 µM
[3] = viability loss in HepG2 hepatoma cells – cell-based, cherry-picks, set 2, cytotoxicity control, dose response (AID 687002); conditions: ATP luminescence (CellTiter-Glo), 48 h; series mostly up to 26 µM
[4] = viability loss in HeLa cells – cell-based, ATP luminescence, cherry-pick samples, cytotoxicity control, dose response (AID 687004;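 active means a fitted half-maximal concentration no higher than twice the top valid tested dose, with signal falling as cells die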); conditions: ATP luminescence (CellTiter-Glo), 48 h; series mostly up to 26 µM

Measured: outcome

CNC[C@H]1Oc2c(NS(=O)(=O)c3cccs3)cccc2C(=O)N([C@H](C)CO)C[C@@H]1C
inactive: [1] | [2] | [3] | [4]

O=C(NCc1ccc(F)cc1)C1C2C=CC3(CN(Cc4cccnc4)C(=O)C13)O2 (centres undefined)
inactive: [1] | [2] | [3] | [4]

C[C@H](CO)N1C[C@H](C)[C@H](CN(C)C(=O)NC2CCCCC2)OCCCC[C@H](C)Oc2ccc(NC(=O)C3CCCCC3)cc2C1=O
inactive: [1] | [2] | [3] | [4]

COc1ccc(NC(=O)N(C)C[C@H]2OCCCC[C@@H](C)Oc3ccc(NC(=O)c4ccccc4)cc3C(=O)N([C@@H](C)CO)C[C@H]2C)cc1
inactive: [1] | [2] | [3] | [4]

O=C(C[C@@H]1CC[C@@H]2[C@H](COC[C@H](O)CN2S(=O)(=O)c2ccc(Oc3ccccc3)cc2)O1)NC1CCC1
inactive: [1] | [2] | [3] | [4]

C[C@H](CO)N1C[C@H](C)[C@@H](CN(C)S(=O)(=O)c2ccc(Cl)cc2)Oc2c(NS(=O)(=O)c3ccc(F)cc3)cccc2C1=O
inactive: [1] | [2] | [3] | [4]

C[C@@H](O)C#Cc1ccc([C@@H]2[C@H](CO)N3CCCCN(CC4CC4)C[C@@H]23)cc1
inactive: [1] | [2] | [3] | [4]

CO[C@@H]1CN(C)C(=O)c2ccc(NC(=O)C3CC3)cc2OC[C@H](C)N(Cc2ccc(F)cc2)C[C@H]1C
inactive: [1] | [2] | [3] | [4]

CN1CCN(C(=O)CN(c2ccc(I)cc2)S(=O)(=O)c2ccccc2)CC1
inactive: [1] | [2] | [3] | [4]

CC(C)NC(=O)N1CC[C@@H]2[C@@H](CO)N(C)c3ccc(-c4cccc(F)c4)cc3[C@@H]21
inactive: [1] | [2] | [3] | [4]

C/C=C/c1ccc([C@H]2[C@@H](CO)N(C(=O)CC)[C@@H]2CNC(=O)C2CC2)cc1
inactive: [1] | [2] | [3] | [4]

C[C@@H]1CN([C@H](C)CO)C(=O)c2cc(NS(=O)(=O)c3cn(C)cn3)ccc2O[C@H]1CN(C)C(=O)Nc1cccc2ccccc12
inactive: [1] | [2] | [3] | [4]

Cc1ccc(S(=O)(=O)N[C@@H]2CC[C@H](CCNC(=O)C3CCCC3)O[C@@H]2CO)cc1
inactive: [1] | [2] | [3] | [4]

CCC(=O)N1CCN(c2ccccc2NC(=S)NC(=O)c2cccc([N+](=O)[O-])c2)CC1
inactive: [1] | [2] | [3] | [4]

C[C@H](O)C#Cc1ccc2c(c1)O[C@H](CN(C)Cc1ccncc1)[C@H](C)CN([C@H](C)CO)S2(=O)=O
inactive: [1] | [3] | [4]

COC(=O)C1=C(C)N(Cc2ccc(Br)cc2)C(=S)NC1c1ccc(F)cc1 (centres undefined)
inactive: [1] | [3]

C[C@@H]1CN([C@@H](C)CO)C(=O)c2cc(NS(=O)(=O)c3cn(C)cn3)ccc2O[C@@H](C)CCCCO[C@@H]1CN(C)Cc1ccc(C(F)(F)F)cc1
inactive: [1] | [3]

CCNC(=O)C[C@H]1CC[C@H](NC(=O)NC2CCCCC2)[C@@H](CO)O1
inactive: [1] | [3] | [4]

Cc1cccc(C)c1NC(=O)CN(C)C(=O)C1CCCCC1
inactive: [1] | [3] | [4]
